PubChem BioAssay
The source made the active and inactive calls.

Tests used:
Albumin (Bos taurus) = Albumin (Bos taurus) (UniProt P02769); assay: bovine serum albumin binders on microarray, profiling panel, artefact control for SMM control protein annotation, biochemical, small-molecule microarray, Alexa647 label, 635/667 nm fluorescence (AID 1118); details: BSA-A647 binding, fluorescence 635 nm, higher = more signal;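 also: score merges 667 nm emission intensity and signal-to-noise per printed compound spot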
[1] = small-molecule microarray binders of probe aXIP, primary screen, biochemical, NeuroSMM set, 635/667 nm fluorescence (AID 1119); details: higher = more signal, called active from +8 up or from −8 down;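 also: probe is the protein aXip251-270 applied at 1 µg/mL to compound-printed slides; binding of probe to printed compounds measured as 667 nm fluorescence plus signal to noise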
[2] = small-molecule binders of probe aNOTCH3, primary screen, biochemical, small-molecule microarray, 635/667 nm fluorescence (AID 1120); details: higher = more signal;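 also: probe is a biotin-tagged antibody raised against NOTCH3 rather than NOTCH3 protein; score merges spot fluorescence near 667 nm with spot signal to noise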
[3] = small-molecule binders of probe aNOTCH2, primary screen, biochemical, small-molecule microarray, 635/667 nm fluorescence (AID 1121); details: higher = more signal;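 also: score merges feature fluorescence read at 667 nm with its signal to noise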
[4] = target: Carbonic anhydrase 2 (Homo sapiens) (UniProt P00918); assay: CAII small-molecule binders, profiling panel, biochemical, small-molecule microarray, Alexa647-labelled CAII (AID 1122); details: CAII-A647 binding fluorescence, higher = more signal
[5] = COS7 lysate on small-molecule microarray, probe aHis, 635 nm (AID 1123); details: COS7 cell lysate, fluorescence, higher = more signal;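 also: z-score combines 667nm fluorescence intensity with signal-to-noise per printed compound spot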
[6] = compound binding in COS7 lysate, probe aLAP1, primary screen, cell lysate, small-molecule microarray (AID 1124); details: probe aLAP1, fluorescence, higher = more signal;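 also: lysate comes from COS7 cells expressing LAP1 and is applied at 0.3 µg/mL; score merges spot fluorescence near 667 nm with signal-to-noise over triplicate slides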
Sam68 (KHDRBS1) = assay: Sam68 small-molecule binders, primary screen, biochemical, small-molecule microarray, 635 nm fluorescence (AID 1125); details: small-molecule microarray binding, higher = more signal;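 also: score merges 667 nm channel intensity with signal to noise over triplicate slides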
[7] = test system: Chordin-like protein 2 (CHRDL2); assay: CHRDL2 small-molecule binders, primary screen, biochemical, small-molecule microarray, 635 nm fluorescence (AID 1126); details: small-molecule microarray binding, fluorescence 635 nm; higher = more signal;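 also: printed compound slides probed with Chrdl2 protein at 4 µg/mL for 1 h at 4 C; score merges 667 nm emission intensity with signal to noise over three replicate slides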
[8] = target: Concanavalin-A (Canavalia ensiformis) (UniProt P02866); assay: ConA small-molecule binders, primary screen, artefact control for SMM control protein annotation, biochemical, small-molecule microarray, Alexa647 label, 635 nm (AID 1127); details: ConA-A647 binding fluorescence, higher = more signal;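 also: z combines 667 nm emission intensity with signal-to-noise across three replicate slides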
Chain of Concanavalin-A (Canavalia ensiformis) (P02866 whole entry, looked up): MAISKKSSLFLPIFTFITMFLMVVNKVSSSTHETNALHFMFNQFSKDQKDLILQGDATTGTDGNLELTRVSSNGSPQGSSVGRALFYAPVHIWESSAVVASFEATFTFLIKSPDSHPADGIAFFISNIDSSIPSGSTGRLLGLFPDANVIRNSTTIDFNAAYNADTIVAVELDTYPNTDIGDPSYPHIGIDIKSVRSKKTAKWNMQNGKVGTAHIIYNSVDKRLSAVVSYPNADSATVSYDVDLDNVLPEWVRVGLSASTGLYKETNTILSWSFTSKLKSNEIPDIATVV

Chain of Albumin (Bos taurus) (P02769 whole entry, looked up): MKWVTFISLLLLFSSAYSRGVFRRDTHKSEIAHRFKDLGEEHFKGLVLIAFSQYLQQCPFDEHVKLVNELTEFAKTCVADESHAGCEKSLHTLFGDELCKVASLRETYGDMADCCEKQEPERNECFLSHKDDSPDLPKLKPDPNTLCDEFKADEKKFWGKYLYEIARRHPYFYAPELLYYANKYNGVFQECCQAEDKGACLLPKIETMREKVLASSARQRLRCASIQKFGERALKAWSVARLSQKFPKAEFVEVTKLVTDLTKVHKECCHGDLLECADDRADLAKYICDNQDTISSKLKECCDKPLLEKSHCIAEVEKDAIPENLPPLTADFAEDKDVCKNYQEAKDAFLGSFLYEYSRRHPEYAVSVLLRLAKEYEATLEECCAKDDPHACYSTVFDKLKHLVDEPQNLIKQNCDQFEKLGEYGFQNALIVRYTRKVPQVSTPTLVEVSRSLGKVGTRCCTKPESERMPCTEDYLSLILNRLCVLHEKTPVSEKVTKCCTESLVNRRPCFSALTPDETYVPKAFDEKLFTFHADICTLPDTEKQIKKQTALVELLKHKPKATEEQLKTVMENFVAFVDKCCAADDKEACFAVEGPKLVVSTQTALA

Row | SMILES | composite z-score (Albumin (Bos taurus)) | composite Z-score [1] | composite z-score [2] | composite z-score [3] | composite z-score [4] | composite z-score [5] | composite z-score [6] | composite z-score (Sam68 (KHDRBS1)) | composite z-score [7] | composite z-score [8]
1 | Cc1cccc(/C=C/C=O)c1 | 0.92 | -0.77 (inactive) | -0.139 | -0.104 | -0.0363 | 0.93 | 0.364 | 0.339 | -0.058 | 0.786
2 | C=CCNC(=O)[C@H]1[C@@H]2C(=O)O[C@@H](c3ccccc3)[C@@H](c3ccccc3)N2[C@@H](c2ccc(O)cc2)[C@]12C(=O)Nc1ccc(C#Cc3ccc(OC)cc3)cc12 | -0.208 | -0.155 (inactive) | -0.0903 | 0.0086 | 0.38 | 1.68 | 0.616 | 1.3 | 0.704 | 0.552
3 | O=C1OCCC/C=C\[C@H]2OC34C=CCN(Cn5nnc6ccccc65)C(=O)[C@H]3N(CCCO)C(=O)[C@@H]4C12 (stereo not given in full) | -1.38 | -0.774 (inactive) | -0.306 | -0.112 | 0.896 | 1.82 | 0.888 | 0.301 | -2.21 | -0.946
4 | C=C[C@H](C)[C@H](O)c1ccc(OCCO)cc1 | -0.529 | -0.254 (inactive) | -0.502 | -0.185 | 0.264 | -1.09 | -0.177 | -1.74 | -2.23 | -0.802
5 | CN1C(=O)C2C(C1=O)C1C=C(c3ccc(CO)cc3)C2C(C2CC2)N1Cc1sc2ccccc2c1Cl (stereo not given) | 0.947 | -0.0285 (inactive) | 0.248 | 0.114 | 0.661 | 2.59 | 0.74 | 1.3 | -0.124 | 1.21
6 | C=CCC(OC(C)=O)[C@@H]1[C@@H](N(Cc2ccc(-c3cccc(C(F)(F)F)c3)o2)C(=O)c2ccc(C)cc2)c2cc(OCCCO)ccc2N1C(=O)c1ccc2ccccc2n1 (stereo not given in full) | -0.706 | 0.936 (inactive) | 0.116 | -0.0255 | 0.053 | 0.163 | 0.497 | 0.0508 | 0.232 | -0.335
7 | Cc1ccc(C(C)CC(O)C2C=CC3C(=O)NC(=O)C3N2Nc2ccccn2)o1 (stereo not given) | -0.5 | 0.598 (inactive) | 0.237 | -0.106 | 0.887 | 0.305 | 0.149 | 0.259 | 0.676 | -0.336
8 | [N-]=[N+]=NCc1ccccc1[C@@H]1OC(c2ccc(OCCCO)cc2)=N[C@]1(Cc1ccccc1)C(=O)O | 0.188 | 1.38 (inactive) | -0.0362 | -0.0836 | 0.607 | 2.25 | -0.324 | 1.13 | -0.817 | 0.802
9 | O=C1O[C@@H](c2ccccc2)[C@@H](c2ccccc2)N2[C@@H](c3ccc(O)cc3)[C@]3(C(=O)Nc4ccccc43)[C@@H](C(=O)NC[C@H](O)c3ccccc3)[C@H]12 | 0.726 | 0.0895 (inactive) | -0.242 | -0.0885 | 0.699 | 1.66 | -0.238 | 0.607 | 0.458 | 0.442
10 | COCC1=C([C@H](O)CCc2ccccc2)[C@H](CO)[C@@H]2C(=O)N(Cc3ccccc3)C(=O)[C@@H]2C1 | -0.103 | 0.0653 (inactive) | -0.0456 | -0.129 | -0.0186 | 0.0949 | -0.102 | -0.0322 | 0.422 | 0.0998
11 | CN(C)CCCC[C@@H]1NC(=O)[C@@H]2C[C@H](C(=O)NCCCCCN)[C@H](c3ccc(O)cc3)N2C1=O | 0.932 | 0.351 (inactive) | 0.0229 | -0.0478 | 0.462 | 0.984 | 0.443 | 1 | -1.76 | 1.1
12 | CC1CC/C=C\[C@H]2OC34C=CCN(CCN5CCOCC5)C(=O)[C@H]3N(CCCCCO)C(=O)[C@@H]4C2C(=O)O1 (stereo not given in full) | -1.19 | 0.905 (inactive) | -0.178 | -0.175 | 0.899 | -0.471 | -0.653 | -1.25 | -0.191 | -0.233
13 | COCCCNC(=O)[C@@]1(Sc2ccc(C)cc2)CC(=O)N(Cc2ccccc2)[C@@H]1c1ccc(CO)cc1 | 0.146 | 0.201 (inactive) | -0.689 | -0.134 | 0.534 | 2.54 | 0.378 | 0.0145 | -0.21 | -0.668
14 | O=C1OCC=C[C@H]2OC34C=CCN(CCN5CCOCC5)C(=O)[C@H]3N(CCCCCCO)C(=O)[C@@H]4[C@@H]12 (stereo not given in full) | 0.509 | -1.05 (inactive) | 0.0208 | -0.104 | 0.688 | 3.1 | 0.55 | 0.274 | 0.158 | 0.0683
15 | O=P(NCC1(CC2(c3ccccc3)CO2)CC1)(c1ccccc1)c1ccccc1 (stereo not given) | 0.0287 | -0.187 (inactive) | -0.159 | -0.0451 | 0.692 | 2.49 | 0.106 | -0.31 | -0.821 | -0.805
16 | COCCOC(=O)N1C(=O)[C@@]2(c3cc(C#CC4=CCCCC4)ccc31)[C@H](c1ccc(OCCO)cc1)N1[C@H](c3ccccc3)[C@H](c3ccccc3)OC(=O)[C@H]1[C@@H]2C(=O)Nc1nc2ccccc2s1 | 0.539 | 0.657 (inactive) | 0.151 | -0.0483 | 0.154 | 0.999 | 0.664 | 1.31 | 1.29 | 1.09
17 | O=C1NC(=O)C2C1C=CC(C(O)c1cccs1)N2Nc1ccccn1 (stereo not given) | 0.426 | 0.32 (inactive) | 0.118 | -0.0826 | 0.803 | 1.21 | 0.0919 | 0.248 | 0.129 | 0.766
